Screens (PubChem BioAssay)
IMPase inh: membrane-permeable compound that blocks inositol monophosphatase; CHO-M1 cells, IP1 accumulation, HTRF TR-FRET ratio; 120,000 tested, under 10 active; inhibition (IP1 accumulation), % at 46.1 µM; P97697; active means well fitted curve in the direction sought with a large enough effect in the signal ratio, not every such curve was filed as active; inconclusive means small, poorly fitted or top-dose-only effect, or a change in a side signal; inactive means no such curve, though single readings can be large or run the other way; the % refers to the signal ratio;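 further: cells stimulated with carbachol in lithium chloride buffer; plate controls were DMSO basal wells for no effect and reference inhibitor wells for full effect; higher means more IMPase inhibition seen as more IP1 and lower FRET ratio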
Target sequence (P97697 whole entry, looked up): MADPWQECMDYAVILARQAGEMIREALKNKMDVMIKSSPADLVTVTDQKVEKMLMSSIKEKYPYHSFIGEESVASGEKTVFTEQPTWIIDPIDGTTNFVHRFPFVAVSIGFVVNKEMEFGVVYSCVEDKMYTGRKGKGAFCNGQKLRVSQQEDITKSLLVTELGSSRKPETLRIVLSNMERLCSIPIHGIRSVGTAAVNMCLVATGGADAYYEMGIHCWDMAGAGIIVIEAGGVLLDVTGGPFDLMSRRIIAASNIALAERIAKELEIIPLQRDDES
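Seeded CHO-M1 cells were dosed with compound at up to 46 uM, stimulated with carbachol for 30 min, then lysed in IP-One detection reagents. Higher IP1 lowers the TR-FRET signal.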
ALDH1A1 inh: ALDH1A1 (human) enzyme inhibition; Purified ALDH1A1, NADH fluorescence, propionaldehyde substrate; Potency, µM (highest dose often 75.3 µM), for the others: at the highest dose activity, negative = inhibition, usual class: inhibitors; hit rate 7.3% among 220,000;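 further: potency means the concentration at half of the fitted maximal effect; plate controls were no enzyme wells and a reference inhibitor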
HPGD block: HPGD (human) dehydrogenase inhibition | P15428 | purified HPGD, NADH fluorescence kinetic, PGE2 substrate | Potency, µM, inactives show top-dose activity change, negative = inhibition, hits mostly inhibitors | hit rate 4.3% among 150,000; further: potency means the concentration at half of the fitted maximal effect
Target sequence (P15428 whole entry, looked up): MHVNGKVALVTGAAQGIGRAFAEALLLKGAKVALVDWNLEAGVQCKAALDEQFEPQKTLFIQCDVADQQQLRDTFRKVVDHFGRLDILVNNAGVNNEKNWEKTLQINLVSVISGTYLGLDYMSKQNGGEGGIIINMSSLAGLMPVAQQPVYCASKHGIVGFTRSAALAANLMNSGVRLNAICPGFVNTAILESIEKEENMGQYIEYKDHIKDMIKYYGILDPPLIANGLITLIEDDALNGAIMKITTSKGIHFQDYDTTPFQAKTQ
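NADH formation kinetics: reaction with 30 uM PGE2 and 1 mM NAD+ (final), 20 nM enzyme, Tris-HCl pH 8 with Tween 20, after 15 min compound preincubation at room temperature. Fluorescence change, last versus first of five reads.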
The depositor's hits bear a star; ? = inconclusive; . = not tested or not shown; ! = a repeat was not active; [ ] = remark or other dose. Hits are enriched below; roughly 9% of the tested compounds scored in any of these assays. Unless noted, the call rests on the fitted dose curve; in most records, active means well fitted inhibition curve with a large enough effect (not every such curve was filed as active); inconclusive means small, poorly fitted or top-dose-only effect, or another doubt; inactive means no such curve, though single readings can be large or run the other way. Unless noted, on the % scale 0 is the no-effect control and ±100 the full control effect.

SMILES	IMPase inh	ALDH1A1 inh	HPGD block
Oc1c(Cl)c(Cl)c(Cl)c(Cl)c1Cl	.	18µM*!	.
COc1ccc2c(c1)CC[C@@H]1[C@@H]2CC[C@]2(C)[C@@H](NCCCCCCN3C(=O)C=CC3=O)CC[C@@H]12	.	8%	.
c1cncc([C@@H]2CCCCN2)c1	3	10%	3%
Clc1ccc(CO[C@@H](Cn2ccnc2)c2ccc(Cl)cc2Cl)cc1	-1[20.6 µM]	3%[20.9 µM]	-2%
CC1Cc2c(cnc3c2CN(C)CC3)CO1 (stereo not given)	.	-2%[13.5 µM]	.
Cc1cccc(C)c1O	.	?	-2%
CCOP(=O)(OCC)C(NC(=O)c1ccccc1Cl)=C(Cl)Cl	-1	4%	-12%
CN(C)C(=O)Nc1ccc(Cl)cc1	.	14%	-3%
CN(CCCC(=O)c1cccnc1)N=O	.	5%	.
C[C@]12CN(CC[N+](C)(C)C)C[C@]1(C)[C@@H]1CC[C@@H]2O1	.	0%[13.5 µM]	2%
c1cc(OCC2CO2)cc(OCC2CO2)c1 (stereo not given)	.	?	-13%
C=CCn1c(=O)c(C=Nc2c(OC)cccc2[N+](=O)[O-])c(O)n(CCCC)c1=O	.	13µM*	-14%
S=c1[nH]nc(-c2ccco2)n1/N=C/c1cccs1	3	25µM*	28µM*
Nc1nc(N)c(Cn2ccnc2)c(=O)[nH]1	.	0%[13.5 µM]	3%
CC(=NCCN1CCOCC1)c1c(O)n(Cc2ccccc2)c(=O)[nH]c1=O	1	?	?
CCOC(=O)c1c(/N=C/c2c(O)n(-c3cccc(C)c3)c(=O)[nH]c2=O)sc2c1CCCC2	.	?	-22%
C[C@H]1CC[C@@H]2[C@@H](C)[C@H]3[C@H](C[C@H]4[C@@H]5CC=C6CC(O[C@@H]7O[C@H](CO)[C@H](O)[C@H](O[C@@H]8O[C@H](CO)[C@@H](O)[C@H](O)[C@H]8O)[C@H]7O[C@H]7O[C@@H](C)[C@H](O)[C@@H](O)[C@H]7O)CC[C@]6(C)[C@H]5CC[C@]34C)N2C1 (stereo not given in full)	.	22µM*	-4%
CC(=O)C1=C(O)[C@@H]2[C@@H]3c4c[nH]c5cccc(c45)C[C@@H]3C(C)(C)N2C1=O	5	?	-19%
COc1ccc(NC(=O)c2c(C)nn(Cc3ccccc3Cl)c2Cl)cc1Cl	6	6%	-8%
CCOC(=O)Cc1[nH]nc2c1C(c1ccoc1)C(C#N)=C(N)O2 (stereo not given)	5	?	-27%
O=C(O)CN1CCN(CC(=O)O)CC(=O)[O][Hg][O]C(=O)C1	.	1.6µM*	0.04µM*
COc1ccc(Cn2c(N)c(C(=O)NCc3ccco3)c3nc4ccccc4nc32)cc1	-10	?	?
O=C(O)c1ccccc1Nc1cccc(C(F)(F)F)c1	-5[20.6 µM]	9%	28µM*!
CC(=O)/C=C/c1ccccc1	.	2%	-9%
CN1CCN(c2ccc([N+](=O)[O-])cc2Cl)CC1	.	-5%	.
SMILES	IMPase inh	ALDH1A1 inh	HPGD block
N#CC(C#N)=Cc1cccnc1	.	3.2µM*	.
C[C@@]12CCC3C(CCC4=CC(=O)CC[C@]43C)C1CCC2O (stereo not given in full)	.	-4%	-2%
Cc1ccc(-n2c(C)nc3ccccc3c2=O)c(C)c1	.	22%	.
CC1(C)C(C(Cl)Cl)C2(Cl)C(Cl)C(Cl)C1(Cl)C2(Cl)Cl (stereo not given)	.	0%	-2%
O=C1c2ccccc2C(=O)c2ccccc21	.	1%	-5%
O=c1oc2ccccc2c(O)c1Cc1c(O)c2ccccc2oc1=O	-4[20.6 µM]	6.3µM*!	-7%
Nc1ccc2c3c(cccc13)CC2	-3	?	?
CC/C=C\C/C=C\C/C=C\C/C=C\C/C=C\CCCC(=O)NCCc1ccc(O)c(O)c1	.	2%	-4%
O=C(CCn1c(=O)oc2ccccc21)N1CCN(C(c2ccccc2)c2ccccc2)CC1	13	18µM*	-19%
O=C(c1cc2c(s1)CCCC2)N1CCC2(CC1)OCCO2	-1	11µM*	25µM*
O=C1NC(=O)C2(Cc3ccccc3N3CCCC32)C(=O)N1c1ccc(Cl)cc1 (stereo not given)	-5	?	?
CC(=O)NC(Cc1ccc(N(CCCl)CCCl)cc1)C(=O)NCC(=O)NCC(=O)O (stereo not given)	.	2%	.
Cc1ccccc1C1=NCC(=O)N(CC(=O)NCc2ccco2)c2sc3c(c21)CCCC3	4	40µM*	40µM*
C[C@@H]1CC[C@@H]2N(C1)C[C@H]1[C@@](O)([C@H](O)C[C@]3(O)[C@H]4CC[C@H]5[C@]6(O)O[C@]4(C[C@]13O)[C@@]5(C)CC[C@@H]6O)[C@@]2(C)O	.	13%[13.5 µM]	-7%
O=C1NC(=O)C(=Cc2ccccc2OCCOc2ccc([N+](=O)[O-])cc2)C(=O)N1	.	14µM*	.
CCCCC/C=C\C[C@@H](/C=C/C=C\C/C=C\CCCC(=O)O)OO	.	3%	-5%
CCC(=NCc1cccnc1)c1c(O)n(Cc2ccccc2)c(=O)[nH]c1=O	8	?	16µM*
O=C1NS(=O)c2cc([N+](=O)[O-])cc([N+](=O)[O-])c21 (stereo not given)	.	22µM*	.
COc1ccc(Cn2c(O)c(C=NCCN3CCOCC3)c(=O)[nH]c2=O)cc1	-23	?	.
C[C@H](CCC(=O)O)C[C@H](C)C[C@H](C)C(=O)/C=C(\O)[C@H](C)C[C@H](C)C/C=C/[C@@H](C)[C@@H](O)[C@@H](C)[C@@H](O)C[C@@H]1CC[C@@](C)(C2CC[C@@](C)([C@@H](C)O)O2)O1 (stereo not given in full)	.	?	-2%
O=Cc1cn(Cc2ccccc2F)c2ccccc12	.	0.45µM*	.
CC(=O)OCC(=O)[C@@H]1CC[C@H]2[C@H]3CC[C@H]4C[C@@H](O)CC[C@]4(C)[C@@H]3C(=O)C[C@@]12C	1[20.6 µM]	-2%[20.9 µM]	2%
C=CCN1C(=O)/C(=C/c2cccs2)C(=O)NC1=S	3	8.9µM*	3.2µM*
CCOP(=S)(OCC)SCCSCC	.	14µM*	-11%
CC(=O)[O-].CC(=O)[O-].O.O.[Cd+2]	.	7.5µM*	-2%
SMILES	IMPase inh	ALDH1A1 inh	HPGD block
CCN(CC)S(=O)(=O)c1ccc(NN=C(C#N)C#N)cc1	.	2%	14µM*
O=C(C/C=N\OCc1c(Cl)cccc1Cl)Oc1ccc(Cl)cc1Cl	6	?	-15%
C=CCCC#N	.	3.2µM*	-10%
CNCCc1cnc[nH]1	-4	-6%	-5%
C[C@]12CC[C@H](O)C[C@@H]1CC[C@H]1[C@H]2CC[C@]2(C)[C@H](C(=O)CO)CC[C@@H]12	4	.	.
CC1=C(/C=C/c2ccccc2)CCN(C)C1	11	11µM*	-10%
COC(=O)[C@@H]1C[C@@]2(O)[C@H](O)[C@H](O)[C@H](O)C[C@H]2N1Cc1cccnc1	.	-7%	-6%
C[C@@]12CC[C@H]3[C@@H](CCC4=CC(=O)CC[C@]43C)[C@H]1CC[C@H]2C(=O)CO	-5[20.6 µM]	5µM*	-6%
C[C@@H]1CC([C@H](O)CC2CC(=O)NC(=O)C2)C(=O)[C@@H](C)C1 (stereo not given in full)	.	-6%	.
C=CCN1CC[C@]23c4c5ccc(O)c4O[C@@H]2C(=O)CC[C@@]3(O)[C@H]1C5	0	.	.
CC(=O)OC1CCC2(C)C3=C(CCC2C1(C)C)[C@]1(C)CCC(C(C)CCC=C(C)C)[C@]1(C)CC3 (stereo not given in full)	.	?	-6%
Cl.Cl.Cl.Cl.Cl.Cl.N.N.N.N.NNNNN.NNNNN.O.O.[Ru].[Ru].[Ru]	7	-1%	-12%
